Test results as given in PubChem BioAssay.
Values without a mark were called inactive. For some assays here: Entries with a potency or affinity are not part of this list. Activity calls are given as the source filed them. Unless noted, no rule for the calls is given here.

Assays:
[1] = antimalarial activity against Dd2 strain (AID 2302;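 active = growth inhibition above 50% at the single 2 µM test dose, taken to imply half-maximal potency below 2 µM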;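 also: 0% = DMSO untreated growth and 100% = chloroquine plus artemisinin killed control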); details: P. falciparum Dd2 in RBCs, LDH growth readout, 72 h; at 2 µM; hits give high values
[2] = HepG2 cytotoxicity, primary screen, cytotoxicity control for P. falciparum antimalarial project, cell-based, ATP luminescence (AID 2303;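 active = inhibition above 50%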;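 also: 0% = DMSO wells and 100% = digitonin-killed cells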); details: HepG2 viability, 24-48 h, at 10 µM, hits give high values
[3] = molecular target: L-lactate dehydrogenase (Plasmodium falciparum (isolate CDC / Honduras)) (UniProt Q27743); test: PfLDH activity inhibition – cell lysate, 3D7 strain, counter-screen for P. falciparum growth inhibition project (AID 2304);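 also: 0% = vehicle and 100% = reference inhibitor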; details: P. falciparum 3D7 crude extract, LDH APAD/NBT absorbance; at 2 µM; hits give high values
Chain of L-lactate dehydrogenase (Plasmodium falciparum (isolate CDC / Honduras)) (Q27743 whole entry, looked up): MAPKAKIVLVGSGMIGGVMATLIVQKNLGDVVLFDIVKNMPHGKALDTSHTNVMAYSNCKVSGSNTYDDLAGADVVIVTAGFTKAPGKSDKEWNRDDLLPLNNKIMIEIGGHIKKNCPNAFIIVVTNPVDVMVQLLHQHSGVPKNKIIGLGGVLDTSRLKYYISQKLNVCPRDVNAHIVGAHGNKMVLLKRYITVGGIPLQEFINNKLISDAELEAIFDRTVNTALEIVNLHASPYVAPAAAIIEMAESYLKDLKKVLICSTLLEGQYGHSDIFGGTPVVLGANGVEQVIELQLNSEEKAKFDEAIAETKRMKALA

[4] = inhibition of 3D7 malaria parasite growth – strain 3D7 (AID 2306);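 also: 0% = DMSO wells and 100% = chloroquine plus artemisinin control wells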; details: P. falciparum 3D7 erythrocytic growth, LDH absorbance, 72 h; at 2 µM; hits give high values
[5] = molecular target: Calcium-dependent protein kinase 1 (Plasmodium falciparum (isolate 3D7)) (UniProt P62344); test: PfCDPK1 kinase inhibitors, biochemical, TCAMS library (AID 1159585; cut-off not given, nearly all actives have IC50 up to about 0.98 µM;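 also: inhibitors leave more ATP so luminescence rises with inhibition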); details: recombinant PfCDPK1, Kinase-Glo ATP depletion luminescence
Chain of Calcium-dependent protein kinase 1 (Plasmodium falciparum (isolate 3D7)) (P62344 whole entry, looked up): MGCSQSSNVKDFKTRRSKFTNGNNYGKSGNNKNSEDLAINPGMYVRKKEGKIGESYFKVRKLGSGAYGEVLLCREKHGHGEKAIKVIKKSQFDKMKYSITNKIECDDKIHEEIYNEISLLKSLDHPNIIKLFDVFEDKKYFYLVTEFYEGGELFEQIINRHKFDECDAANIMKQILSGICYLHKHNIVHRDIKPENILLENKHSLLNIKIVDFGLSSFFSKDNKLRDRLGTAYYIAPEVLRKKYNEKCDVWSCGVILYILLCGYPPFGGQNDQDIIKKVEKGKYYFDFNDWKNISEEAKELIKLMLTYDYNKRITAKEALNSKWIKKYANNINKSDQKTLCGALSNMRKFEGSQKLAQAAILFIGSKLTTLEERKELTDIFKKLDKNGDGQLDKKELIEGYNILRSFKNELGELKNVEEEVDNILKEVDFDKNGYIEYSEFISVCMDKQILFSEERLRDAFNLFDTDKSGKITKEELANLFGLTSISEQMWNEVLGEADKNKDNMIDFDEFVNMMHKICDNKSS

[6] = molecular target: Plasmodium falciparum protein kinase 6 (PK6, PF3D7_1337100) (UniProt Q8IDW1); test: PfPK6 kinase inhibitors, biochemical, TCAMS library (AID 1159586); details: recombinant PfPK6, Kinase-Glo ATP depletion luminescence
Chain of Plasmodium falciparum protein kinase 6 (PK6, PF3D7_1337100) (Q8IDW1 1-305): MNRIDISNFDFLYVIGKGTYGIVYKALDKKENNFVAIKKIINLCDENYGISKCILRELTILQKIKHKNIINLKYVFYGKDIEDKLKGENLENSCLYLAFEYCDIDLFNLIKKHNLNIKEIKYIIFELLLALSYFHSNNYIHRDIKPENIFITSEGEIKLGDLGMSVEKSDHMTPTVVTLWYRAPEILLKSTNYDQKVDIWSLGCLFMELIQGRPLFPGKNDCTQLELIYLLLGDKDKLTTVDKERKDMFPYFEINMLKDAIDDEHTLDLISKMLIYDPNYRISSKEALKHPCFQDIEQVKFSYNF

[7] = molecular target: Protein kinase 7 (PK7), Plasmodium falciparum 3D7 (PF3D7_0213400) (UniProt Q7YTF7); test: inhibition of Plasmodium PK7 catalytic activity – biochemical, TCAMS antimalarial set, Kinase-Glo luminescence (AID 1159587); details: recombinant PfPK7, Kinase-Glo ATP depletion luminescence
Chain of Protein kinase 7 (PK7), Plasmodium falciparum 3D7 (PF3D7_0213400) (Q7YTF7 1-343): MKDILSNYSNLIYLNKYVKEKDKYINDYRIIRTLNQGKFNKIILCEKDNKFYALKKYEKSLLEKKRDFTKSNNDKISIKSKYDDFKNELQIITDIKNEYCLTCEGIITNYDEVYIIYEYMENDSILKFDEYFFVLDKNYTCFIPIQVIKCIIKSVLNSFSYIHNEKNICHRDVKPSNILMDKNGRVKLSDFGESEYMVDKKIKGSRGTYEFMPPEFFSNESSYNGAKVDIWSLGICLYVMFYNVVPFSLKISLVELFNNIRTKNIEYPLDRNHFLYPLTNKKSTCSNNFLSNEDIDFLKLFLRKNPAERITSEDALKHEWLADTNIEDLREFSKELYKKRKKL

[8] = molecular target: Calcium-dependent protein kinase 4 (Plasmodium falciparum (isolate 3D7)) (UniProt Q8IBS5); test: PfCDPK4 kinase inhibitors, biochemical, TCAMS library (AID 1159588; cut-off not given, nearly all actives have IC50 up to about 0.91 µM); details: recombinant PfCDPK4, Kinase-Glo ATP depletion luminescence
Chain of Calcium-dependent protein kinase 4 (Plasmodium falciparum (isolate 3D7)) (Q8IBS5 whole entry, looked up): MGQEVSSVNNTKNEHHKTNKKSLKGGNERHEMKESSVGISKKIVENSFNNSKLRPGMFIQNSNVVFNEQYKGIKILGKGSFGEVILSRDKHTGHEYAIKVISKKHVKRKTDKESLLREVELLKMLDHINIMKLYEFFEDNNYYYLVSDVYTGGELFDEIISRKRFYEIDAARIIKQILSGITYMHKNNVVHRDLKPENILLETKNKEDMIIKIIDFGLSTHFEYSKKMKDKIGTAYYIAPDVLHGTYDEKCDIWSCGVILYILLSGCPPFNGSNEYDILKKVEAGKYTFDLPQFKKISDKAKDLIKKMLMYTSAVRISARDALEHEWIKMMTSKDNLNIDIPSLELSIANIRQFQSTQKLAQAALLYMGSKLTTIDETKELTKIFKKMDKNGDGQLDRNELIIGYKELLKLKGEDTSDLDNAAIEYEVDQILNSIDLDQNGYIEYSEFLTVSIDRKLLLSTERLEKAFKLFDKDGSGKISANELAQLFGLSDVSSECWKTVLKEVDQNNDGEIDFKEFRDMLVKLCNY

SMILES	growth inhibition [1]	inhibition [2]	inhibition [3] [%]	growth inhibition [4]	outcome [5]	outcome [6]	outcome [7]	outcome [8]
O=C(/C=C/c1ccc(Cl)c(Cl)c1)NCCCCCN1CCC(NC(=S)Nc2ccc(Cl)c(Cl)c2)CC1	65% (active)	29%	2	99% (active)	inactive	inactive	inactive	inactive
Cc1cccc2[nH]c(-c3cccc(-c4ccc(NC(=O)Nc5ccc6c(c5)OCO6)cc4)c3)nc12	86% (active)	80% (active)	-3	101% (active)	inactive	inactive	inactive	inactive
COc1cc(Nc2nccc(NCC(O)c3ccc(C(F)(F)F)cc3)n2)cc(OC)c1OC (stereo not given)	14%	45%	-2	91% (active)	inactive	inactive	inactive	inactive
COc1cc2c(cc1S(=O)(=O)c1ccc(NC(=O)c3cccc(C(F)(F)F)c3)cc1)CCN(C)CC2	25%	18%	3	92% (active)	inactive	inactive	inactive	inactive
Cc1cc(Cc2ccc(S(=O)(=O)c3cc4c(cc3O)CCN(C)CC4)cc2)ccc1Cl	12%	7%	0	96% (active)	inactive	inactive	inactive	inactive
O=C1SC(=Cc2ccc(O)c(O)c2)C(=O)N1c1ccccc1	17%	12%	-5	91% (active)	inactive	inactive	inactive	inactive
CN(C)CCN(Cc1ccccc1-c1ccc(CNCCc2ccccc2)cc1)C(=O)c1ccccc1	97% (active)	81% (active)	-3	95% (active)	inactive	inactive	inactive	inactive
Cc1c(Cn2ncc(N3C[C@@H](C)N[C@@H](C)C3)c(Cl)c2=O)cccc1NC(=O)Nc1ccc(-c2ccccc2)cc1	35%	97% (active)	-6	97% (active)	inactive	inactive	inactive	inactive
Cc1onc(-c2ccccc2)c1-c1nc(NCc2ccccc2Cl)no1	92% (active)	2%	-3	99% (active)	inactive	inactive	inactive	inactive
Cc1ccc(CN2CCCN(Cc3cccc(NC(=O)c4cc5ccccc5s4)c3)CC2)cc1	28%	32%	-3	87% (active)	inactive	inactive	inactive	inactive
C=CCN(c1nc(NC)nc(NCc2c(OC)cccc2OC)n1)C1CCCC1	70% (active)	18%	-3	85% (active)	inactive	inactive	inactive	inactive
Cc1ccc(C(=O)Nc2ccc(Nc3ccnc4cc(-c5ccncc5)ccc34)cc2O)cc1	100% (active)	14%	1	97% (active)	inactive	inactive	inactive	inactive
Fc1ccc2nc(-c3cccc(-c4ccc(CNCCN5CCNCC5)cc4)c3)[nH]c2c1	-3%	9%	-2	90% (active)	inactive	inactive	inactive	inactive
COc1ccc(CNCc2cccc(-c3ccc(-c4nc5ccccc5[nH]4)s3)c2)cc1	52% (active)	14%	0	90% (active)	inactive	inactive	inactive	inactive
O=C(NC1CCN(Cc2ccccc2)CC1)c1ccc(-c2nc3cc(Cl)c(Cl)cc3[nH]2)s1	99% (active)	17%	-1	103% (active)	inactive	inactive	inactive	inactive
COc1ccc2ccccc2c1C=NNc1ccnc2cc(Cl)ccc12	94% (active)	20%	-5	100% (active)	inactive	inactive	inactive	inactive
O=c1cc(NCCCNC2CCc3ccc(Cl)cc32)[nH]c2ccccc12 (stereo not given)	39%	-2%	3	92% (active)	inactive	inactive	inactive	inactive
Fc1ccc(C(OCC2CCCN(Cc3cccc4cccnc34)C2)c2ccc(F)cc2)cc1 (stereo not given)	97% (active)	21%	3	98% (active)	inactive	inactive	inactive	inactive
COc1ccc2ncc(F)c(CCN3CCC[C@H](CNCc4ccc5c(n4)NC(=O)CS5)C3)c2n1	34%	16%	3	96% (active)	inactive	inactive	inactive	inactive
Cc1cc(NC2CCN(CC3CCCCC3)CC2)nc(Nc2ccccc2Cl)n1	31%	28%	4	100% (active)	inactive	inactive	inactive	inactive

SMILES	growth inhibition [1]	inhibition [2]	inhibition [3] [%]	growth inhibition [4]	outcome [5]	outcome [6]	outcome [7]	outcome [8]
O=C(/C=C/c1ccc(C(F)(F)F)cc1)NCCCCCN1CCCN(C(=O)Nc2ccc(Cl)c(Cl)c2)CC1	17%	89% (active)	0	100% (active)	inactive	inactive	inactive	inactive
Cc1cc(Cl)ccc1NC(=O)Nc1ccc2nccc(N3CCN(C)CC3)c2c1	74% (active)	-1%	1	101% (active)	inactive	inactive	inactive	inactive
COc1ccc(CNCCc2cccs2)cc1-c1ccc(S(=O)(=O)NCCN2CCCC2)s1	21%	41%	2	99% (active)	inactive	inactive	inactive	inactive
CN1CCC(NCc2ccc(-c3cccc(S(=O)(=O)NCc4ccccc4)c3)cc2)CC1	94% (active)	72% (active)	-3	101% (active)	inactive	inactive	inactive	inactive
COc1ccc([N+](=O)[O-])cc1N(Cc1ccccc1-c1ccccc1)S(=O)(=O)c1ccc(C(F)(F)F)cc1	66% (active)	3%	-2	96% (active)	inactive	inactive	inactive	inactive
O=C(Nc1ccc(C(=O)OC[C@@H]2CCCN3CCCC[C@H]23)cc1)c1ccc(Cl)c(Cl)c1	37%	20%	0	99% (active)	inactive	inactive	inactive	inactive
CCCCCCCC1CC(CC(=O)Nc2ccnc3ccc(OC)cc23)CN1C(=O)OC(C)(C)C (stereo not given)	34%	1%	3	100% (active)	inactive	inactive	inactive	inactive
CNCCCn1c(N(C)C)nc2cc(-n3cnc4cc(-c5ccc(Cl)cc5)sc4c3=O)ccc21	27%	39%	1	86% (active)	inactive	inactive	inactive	inactive
CC(C)N(C(=O)CSc1nc2cc(Cl)ccc2c(=O)n1Cc1ccccc1)C(C)C	97% (active)	-14%	-5	100% (active)	inactive	inactive	inactive	inactive
COc1ccc2nccc(NN=Cc3ccccc3Cl)c2c1	99% (active)	29%	-4	100% (active)	inactive	inactive	inactive	inactive
N#Cc1cccc(Nc2cc(C(F)(F)F)nc(Nc3ccccc3)n2)c1	17%	7%	5	92% (active)	inactive	inactive	inactive	inactive
O=C(c1ccc(-c2ccc(-c3nc4ccc(C(F)(F)F)cc4[nH]3)s2)cc1)N1CCCCC1CN1CCC(O)C1 (stereo not given)	80% (active)	90% (active)	3	92% (active)	inactive	inactive	inactive	inactive
CC(=O)Nc1ccc(C(=O)Nc2ccc(-c3cccc(-c4nc5ccc(C(F)(F)F)cc5[nH]4)c3)cc2)cn1	98% (active)	29%	-2	102% (active)	inactive	inactive	inactive	inactive
Clc1ccc(C2CCN(CCCOc3ccc4c(c3)CCNCC4)CC2)cc1	28%	93% (active)	-8	98% (active)	inactive	inactive	inactive	inactive
CCCC1(NC[C@@H](O)[C@H](Cc2ccccc2)NC(=O)c2cc(NCC)cc(N3CCCCS3(=O)=O)c2)CC1	98% (active)	1%	0	98% (active)	inactive	inactive	inactive	inactive
CC(=O)Nc1cccc(C(=O)Nc2cccc(-c3ccc(-c4nc5ccc(F)cc5[nH]4)s3)c2)c1	30%	88% (active)	-1	94% (active)	inactive	inactive	inactive	inactive
CC1CCCC(NCc2c(O)ccc3ccccc23)C1 (stereo not given)	25%	10%	1	93% (active)	inactive	inactive	inactive	inactive
COc1ccc(NC(=O)/C=C/c2cc(Br)ccc2F)cc1OCCN(C(C)C)C(C)C	14%	22%	-3	100% (active)	inactive	inactive	inactive	inactive
Cc1cc(C(F)(F)F)n2nc(C(=O)N(Cc3cncn3Cc3cccc(F)c3)CC3CC3)cc2n1	92% (active)	-2%	3	101% (active)	inactive	inactive	inactive	inactive
CC1(C)[C@H]2CC[C@@H](CNc3nc(NCC(=O)Nc4ccc5ccccc5c4)nc(N4CCC(N5CCCC5)CC4)n3)[C@@H]1C2	20%	6%	-5	93% (active)	inactive	inactive	inactive	inactive
